A short description of assay [1]: ATG_PPRE_CIS: Attagene CIS-FACTORIAL HepG2 Assay for human Peroxisome Proliferator-activated Response Element (PPRE) (AID 2282958). Particulars: HepG2 PPRE cis-element reporter, Attagene transcription factor profiling; actives raise or lower the signal. Put shortly:
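After human HepG2 hepatoma cells were transiently transfected with cis-promoter reporter constructs, they were exposed to test chemicals for 24 hours. Reporter RNA was then reverse-transcribed, PCR-amplified, FAM-labeled, HpaI-digested and quantified by capillary electrophoresis.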

The nature of assay [2]: ATG_RORE_CIS: Attagene CIS-FACTORIAL HepG2 Assay for human RAR-related Orphan Receptor Element (RORE) (AID 2282959). Particulars: HepG2 Attagene cis-factorial RORE reporter, mRNA; actives raise or lower the signal. Put shortly: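 Measured here: transcript induction of a cis-regulated reporter in HepG2 cells transiently transfected via FuGene 6. After 24 h, RNA was processed by RT-PCR and fluorescent capillary electrophoresis; DMSO defined baseline activity.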

The target in assay [3] is Transcription factor Sp1 (Homo sapiens) (UniProt P08047). Nature of the assay: ATG_Sp1_CIS: Attagene CIS-FACTORIAL HepG2 Assay for human Specificity Protein 1 (Sp1) (AID 2282961). Particulars: HepG2 Sp1 cis-reporter transcription, actives raise or lower the signal. Put shortly:
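After transient transfection of HepG2 cells with cis-promoter reporter units and 24 h chemical treatment, reporter transcripts were quantified by RT-PCR and capillary electrophoresis fluorescence. Gain- and loss-of-signal fitted against DMSO.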

The nature of assay [4]: ATG_SREBP_CIS: Attagene CIS-FACTORIAL HepG2 Assay for human Sterol Regulatory Element Binding (SREBP) (AID 2282962). The following applies: HepG2 Attagene cis-factorial SREBP reporter, mRNA; actives raise or lower the signal. Put shortly: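 Values derive from bidirectional curve fitting with DMSO as baseline. The underlying measurement is reporter mRNA from cis-element-regulated units in transiently transfected HepG2, quantified by RT-PCR and capillary electrophoresis after 24 h exposure.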

The nature of assay [5]: ATG_TCF_b_cat_CIS: Attagene CIS-FACTORIAL HepG2 Assay for human T-Cell-Factor with beta-catenin (TCF/b-cat) (AID 2282965). The following applies: HepG2 TCF/beta-catenin cis-reporter transcription, actives raise or lower the signal. Put shortly: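 Measured: reporter mRNA in HepG2 transiently transfected with cis-promoter reporter units, 24 h after chemical addition. Fitting was bidirectional, DMSO as negative control.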

Assay [6] in a line: ATG_TAL_CIS: Attagene CIS-FACTORIAL HepG2 Assay for human TAL Basal Promoter (AID 2282966).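 Note: background control endpoint measuring basal TAL promoter reporter mRNA not a specific factor.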 The following applies: HepG2 Attagene cis-factorial TAL promoter reporter; actives raise or lower the signal. Put shortly: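 Basal-promoter background-control endpoint from a multiplexed HepG2 reporter panel. Cells were exposed 24 h, then reporter mRNA was read by RT-PCR/CE fluorescence and fitted in both directions relative to DMSO.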

A short description of assay [7]: ATG_TGFb_CIS: Attagene CIS-FACTORIAL HepG2 Assay for human Transforming Growth Factor (TGF) (AID 2282967). Particulars: HepG2 Attagene CIS TGFb reporter, mRNA transcription; actives raise or lower the signal. Put shortly:
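Liver HepG2 line, cis-factorial reporter panel, 24 h dosing. Quantitation: RT-PCR products labeled with 6-FAM, cut with HpaI, resolved by capillary electrophoresis; DMSO-referenced bidirectional analysis.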

A short description of assay [8]: ATG_VDRE_CIS: Attagene CIS-FACTORIAL HepG2 Assay for human Vitamin D Receptor Element (VDRE) (AID 2282968). Particulars: HepG2 VDRE cis-reporter transcription, actives raise or lower the signal. Put shortly: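 Readout is VDRE-driven reporter mRNA reflecting endogenous factor activity in human HepG2 cells, sampled 24 h post-dose. Quantification used labelled RT-PCR products separated by capillary electrophoresis; bidirectional analysis relative to DMSO.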

Assay [9] concerns the target Nuclear receptor subfamily 1 group I member 3 (Homo sapiens) (UniProt Q14994). Briefly: ATG_CAR_TRANS: Attagene TRANS-FACTORIAL HepG2 Assay for human Constitutive Androstane Receptor (CAR) (AID 2282969; active = hit-call score of the fitted dose curve at least 0.9, where 1 is the maximum;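 note: activators raise reporter mRNA above DMSO so AC50 marks induction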). Particulars: HepG2 Attagene TRANS-FACTORIAL CAR reporter. Put shortly:
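Signal is reporter mRNA induction relative to DMSO, measured 24 h after dosing by RT-PCR with fluorescent primer extension and capillary electrophoresis. Human HepG2 liver cells carried transiently transfected chimeric NR-Gal4/GAL4-UAS reporter constructs.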

Assay [10] concerns the target Estrogen receptor (Homo sapiens) (UniProt P03372). Briefly: ATG_ERa_TRANS: Attagene TRANS-FACTORIAL HepG2 Assay for human Estrogen Receptor alpha (ERa) (AID 2282970; active = hit-call score of the fitted dose curve at least 0.9, where 1 is the maximum). Particulars: HepG2 Attagene TRANS ERa GAL4 reporter, mRNA. Put shortly:
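Gal4-fusion ERa transactivation, measured as reporter transcript level in transiently transfected HepG2 cells. Exposure 24 h; RT-PCR plus capillary electrophoresis with fluorescence detection.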

For assay [11], the target named is Steroid hormone receptor ERR1 (Homo sapiens) (UniProt P11474). Briefly: ATG_ERRa_TRANS: Attagene TRANS-FACTORIAL HepG2 Assay for human Estrogen-Related Receptor alpha (ERRa) (AID 2282971; active = hit-call score of the fitted dose curve at least 0.9, where 1 is the maximum). Particulars: HepG2 Attagene TRANS reporter, ERRa transactivation. Put shortly:
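HepG2 cells transiently transfected with GAL4-UAS reporter units and chimeric NR-Gal4 constructs; after 24 hour compound incubation, reporter mRNA quantified by RT-PCR, fluorescent labelling and capillary electrophoresis, gain of signal versus DMSO.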

For assay [12], the target named is X-box-binding protein 1 (Homo sapiens) (UniProt P17861). Nature of the assay: ATG_Xbp1_CIS: Attagene CIS-FACTORIAL HepG2 Assay for human X-box Binding Protein 1 (XBP1) (AID 2282972). Particulars: HepG2 XBP1 cis-element reporter, Attagene multiplex; actives raise or lower the signal. Put shortly: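 Human hepatoma HepG2, cis-element reporter system, 24 h treatment; mRNA quantified by RT-PCR/CE fluorescence; fit relative to DMSO.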
Chain of X-box-binding protein 1 (Homo sapiens) (P17861 whole entry, looked up): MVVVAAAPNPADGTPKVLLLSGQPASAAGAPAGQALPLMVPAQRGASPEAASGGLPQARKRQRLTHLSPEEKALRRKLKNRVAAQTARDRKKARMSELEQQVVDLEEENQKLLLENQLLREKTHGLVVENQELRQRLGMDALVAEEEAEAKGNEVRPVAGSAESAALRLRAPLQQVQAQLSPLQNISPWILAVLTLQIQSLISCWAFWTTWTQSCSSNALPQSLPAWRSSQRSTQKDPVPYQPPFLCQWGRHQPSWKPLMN

Assay [13] can be described thus: ATG_M_19_TRANS: Attagene TRANS-FACTORIAL HepG2 Assay for M19 Transcription Factor (Internal Marker) (AID 2282974; active = hit-call score of the fitted dose curve at least 0.9, where 1 is the maximum). Particulars: HepG2 Attagene TRANS-FACTORIAL M19 internal marker reporter. Put shortly: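 Gain-of-signal in reporter mRNA, relative to DMSO, was scored from capillary electrophoresis fluorescence. HepG2 cells carried transiently transfected multiple reporter transcription units and were incubated with test chemicals for 24 h.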

Assay [14] addresses Estrogen-related receptor gamma (Homo sapiens) (UniProt P62508). Nature of the assay: ATG_ERRg_TRANS: Attagene TRANS-FACTORIAL HepG2 Assay for human Estrogen-Related Receptor gamma (ERRg) (AID 2282977; active = hit-call score of the fitted dose curve at least 0.9, where 1 is the maximum;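 note: hits increase reporter signal over DMSO so potencies reflect activators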). The following applies: HepG2 Attagene TRANS reporter, ERRg transactivation. Put shortly: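 Induction of reporter transcripts through a chimeric NR-Gal4 protein is quantified in transfected human HepG2 liver cells after 24 h chemical exposure, using RT-PCR with capillary electrophoresis detection and DMSO as baseline.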

Assay [15] is described as follows: ATG_Sox_CIS: Attagene CIS-FACTORIAL HepG2 Assay for human SRY-box transcription factor (SOX) (AID 2282960). Particulars: HepG2 Attagene cis-factorial SOX reporter, mRNA; actives raise or lower the signal. Put shortly:
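Using transiently transfected HepG2 cells, reporter transcription driven by cis elements was assessed 24 h after dosing. Signal was fluorescence of capillary-separated RT-PCR products, with DMSO defining baseline activity.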

Assay [16] is described as follows: ATG_TA_CIS: Attagene CIS-FACTORIAL HepG2 Assay for human TA Basal Promoter (AID 2282964). The following applies: HepG2 Attagene CIS-factorial TA basal promoter reporter; actives raise or lower the signal. Put shortly:
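Background internal-marker endpoint from a 52-component HepG2 cis-reporter panel. Cells treated 24 h; reporter transcripts quantified via RT-PCR and CE fluorescence against DMSO baseline.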

For assay [17], the target named is Signal transducer and activator of transcription 3 (Homo sapiens) (UniProt P40763). Nature of the assay: ATG_STAT3_CIS: Attagene CIS-FACTORIAL HepG2 Assay for human Signal Transducer and Activator of Transcription 3 (STAT3) (AID 2282963). Particulars: HepG2, Attagene cis-factorial STAT3 reporter transcription; actives raise or lower the signal. Put shortly: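 Readout is reporter transcript quantified by RT-PCR and capillary electrophoresis, with 6-FAM primer extension and HpaI digestion. Total RNA is taken 24 h after dosing transiently transfected HepG2 carrying cis-regulated reporter units. Bidirectional fit against DMSO.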
Chain of Signal transducer and activator of transcription 3 (Homo sapiens) (P40763 whole entry, looked up): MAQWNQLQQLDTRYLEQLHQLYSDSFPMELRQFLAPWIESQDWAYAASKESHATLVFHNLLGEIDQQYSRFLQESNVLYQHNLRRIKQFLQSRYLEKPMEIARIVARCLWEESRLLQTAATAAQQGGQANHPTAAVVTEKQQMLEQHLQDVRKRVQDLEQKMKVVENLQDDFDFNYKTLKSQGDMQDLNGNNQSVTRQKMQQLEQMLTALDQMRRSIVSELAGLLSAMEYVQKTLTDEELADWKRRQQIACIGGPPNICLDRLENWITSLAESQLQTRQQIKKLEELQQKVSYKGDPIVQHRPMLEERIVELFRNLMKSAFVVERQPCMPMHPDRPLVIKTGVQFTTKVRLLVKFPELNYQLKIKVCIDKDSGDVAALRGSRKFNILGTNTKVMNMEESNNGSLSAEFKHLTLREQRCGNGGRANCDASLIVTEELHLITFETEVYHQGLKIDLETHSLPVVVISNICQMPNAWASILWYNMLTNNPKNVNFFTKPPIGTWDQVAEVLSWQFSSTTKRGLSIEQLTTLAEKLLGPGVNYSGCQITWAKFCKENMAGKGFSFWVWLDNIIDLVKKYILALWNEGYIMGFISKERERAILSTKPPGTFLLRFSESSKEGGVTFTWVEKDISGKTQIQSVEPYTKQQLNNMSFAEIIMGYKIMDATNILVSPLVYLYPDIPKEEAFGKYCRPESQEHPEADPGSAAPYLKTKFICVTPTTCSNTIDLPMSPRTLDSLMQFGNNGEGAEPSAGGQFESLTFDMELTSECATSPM

A short description of assay [18]: ATG_GAL4_TRANS: Attagene TRANS-FACTORIAL HepG2 Assay for GAL4 (Internal Marker) (AID 2282976; active = hit-call score of the fitted dose curve at least 0.9, where 1 is the maximum). The following applies: HepG2 Attagene TRANS GAL4 internal marker reporter. Put shortly: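 Background-control readout: GAL4-UAS reporter transcript in transiently transfected HepG2 cells after 24 h compound exposure. Measured by RT-PCR, 6-FAM primer extension, HpaI digest and capillary electrophoresis; gain-of-signal fit versus DMSO.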

For assay [19], the target named is Bile acid receptor (Homo sapiens) (UniProt Q96RI1). Briefly: ATG_FXR_TRANS: Attagene TRANS-FACTORIAL HepG2 Assay for Farnesoid X Receptor (FXR) (AID 2282979; active = hit-call score of the fitted dose curve at least 0.9, where 1 is the maximum;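 note: hits raise reporter mRNA above DMSO so AC50 marks FXR activation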). The following applies: HepG2 Attagene TRANS FXR-GAL4 reporter transcription. Put shortly:
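HepG2 cells were transiently transfected with GAL4-UAS reporters driven by chimeric NR-Gal4 proteins and dosed for 24 h. Reporter mRNA was quantified by RT-PCR, fluorescent labelling, HpaI digestion and capillary electrophoresis, with gain of signal scored versus DMSO.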

Each structure is given as a SMILES string. Results filed as inconclusive are left out. The source made the active and inactive calls. Rule for the calls, unless noted: active = hit-call score of the fitted dose curve at least 0.9, where 1 is the maximum; inactive = score below 0.9.

Chain of Estrogen receptor (Homo sapiens) (P03372 whole entry, looked up, the tested form may be a part): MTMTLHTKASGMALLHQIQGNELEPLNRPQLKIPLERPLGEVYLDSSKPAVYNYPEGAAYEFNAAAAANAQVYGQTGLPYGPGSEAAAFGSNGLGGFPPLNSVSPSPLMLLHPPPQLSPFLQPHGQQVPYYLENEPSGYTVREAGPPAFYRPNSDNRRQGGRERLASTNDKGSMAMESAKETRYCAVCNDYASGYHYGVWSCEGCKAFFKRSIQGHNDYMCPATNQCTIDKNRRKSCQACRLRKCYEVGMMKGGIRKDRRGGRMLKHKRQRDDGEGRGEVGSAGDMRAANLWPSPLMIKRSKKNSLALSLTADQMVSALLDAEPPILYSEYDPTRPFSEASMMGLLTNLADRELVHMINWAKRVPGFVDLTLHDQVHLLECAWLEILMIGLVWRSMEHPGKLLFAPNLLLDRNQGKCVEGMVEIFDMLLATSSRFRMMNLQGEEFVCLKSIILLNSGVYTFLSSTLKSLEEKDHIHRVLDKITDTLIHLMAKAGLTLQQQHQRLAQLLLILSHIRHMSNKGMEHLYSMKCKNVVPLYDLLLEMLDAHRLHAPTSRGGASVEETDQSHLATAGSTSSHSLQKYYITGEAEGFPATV
Chain of Estrogen-related receptor gamma (Homo sapiens) (P62508 whole entry, looked up, the tested form may be a part): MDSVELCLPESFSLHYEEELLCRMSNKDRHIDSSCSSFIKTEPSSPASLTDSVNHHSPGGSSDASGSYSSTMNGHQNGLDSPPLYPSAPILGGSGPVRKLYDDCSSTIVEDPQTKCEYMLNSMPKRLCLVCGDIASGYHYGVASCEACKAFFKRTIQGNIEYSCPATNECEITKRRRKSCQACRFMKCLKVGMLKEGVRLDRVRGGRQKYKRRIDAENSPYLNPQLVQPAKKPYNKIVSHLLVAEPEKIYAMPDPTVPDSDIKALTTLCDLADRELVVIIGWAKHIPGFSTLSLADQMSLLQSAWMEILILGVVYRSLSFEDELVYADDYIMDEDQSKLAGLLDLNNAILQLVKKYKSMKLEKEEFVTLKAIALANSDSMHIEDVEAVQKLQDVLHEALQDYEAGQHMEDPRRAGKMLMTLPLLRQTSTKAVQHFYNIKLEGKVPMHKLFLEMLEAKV
Chain of Steroid hormone receptor ERR1 (Homo sapiens) (P11474 whole entry, looked up, the tested form may be a part): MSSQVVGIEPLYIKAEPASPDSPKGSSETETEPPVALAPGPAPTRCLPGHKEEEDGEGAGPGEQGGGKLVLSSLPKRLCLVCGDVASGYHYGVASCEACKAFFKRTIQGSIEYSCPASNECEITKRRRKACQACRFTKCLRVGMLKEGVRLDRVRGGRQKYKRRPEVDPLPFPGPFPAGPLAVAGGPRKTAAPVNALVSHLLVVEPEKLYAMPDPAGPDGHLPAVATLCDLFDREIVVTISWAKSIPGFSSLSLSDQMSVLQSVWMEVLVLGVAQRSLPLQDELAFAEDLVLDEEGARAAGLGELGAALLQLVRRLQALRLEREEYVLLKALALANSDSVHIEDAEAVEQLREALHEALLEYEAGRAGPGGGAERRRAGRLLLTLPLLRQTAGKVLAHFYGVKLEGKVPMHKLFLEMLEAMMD
Chain of Nuclear receptor subfamily 1 group I member 3 (Homo sapiens) (Q14994 whole entry, looked up, the tested form may be a part): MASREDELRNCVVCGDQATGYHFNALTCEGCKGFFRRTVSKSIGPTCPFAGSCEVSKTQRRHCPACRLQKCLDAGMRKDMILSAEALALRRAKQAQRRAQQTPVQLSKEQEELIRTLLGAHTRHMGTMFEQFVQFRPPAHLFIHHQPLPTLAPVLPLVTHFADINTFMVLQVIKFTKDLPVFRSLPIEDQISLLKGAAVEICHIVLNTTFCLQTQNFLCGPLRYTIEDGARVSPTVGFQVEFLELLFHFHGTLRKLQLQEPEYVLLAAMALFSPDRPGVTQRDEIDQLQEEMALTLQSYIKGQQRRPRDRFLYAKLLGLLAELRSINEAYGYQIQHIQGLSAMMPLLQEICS
Chain of Transcription factor Sp1 (Homo sapiens) (P08047 whole entry, looked up): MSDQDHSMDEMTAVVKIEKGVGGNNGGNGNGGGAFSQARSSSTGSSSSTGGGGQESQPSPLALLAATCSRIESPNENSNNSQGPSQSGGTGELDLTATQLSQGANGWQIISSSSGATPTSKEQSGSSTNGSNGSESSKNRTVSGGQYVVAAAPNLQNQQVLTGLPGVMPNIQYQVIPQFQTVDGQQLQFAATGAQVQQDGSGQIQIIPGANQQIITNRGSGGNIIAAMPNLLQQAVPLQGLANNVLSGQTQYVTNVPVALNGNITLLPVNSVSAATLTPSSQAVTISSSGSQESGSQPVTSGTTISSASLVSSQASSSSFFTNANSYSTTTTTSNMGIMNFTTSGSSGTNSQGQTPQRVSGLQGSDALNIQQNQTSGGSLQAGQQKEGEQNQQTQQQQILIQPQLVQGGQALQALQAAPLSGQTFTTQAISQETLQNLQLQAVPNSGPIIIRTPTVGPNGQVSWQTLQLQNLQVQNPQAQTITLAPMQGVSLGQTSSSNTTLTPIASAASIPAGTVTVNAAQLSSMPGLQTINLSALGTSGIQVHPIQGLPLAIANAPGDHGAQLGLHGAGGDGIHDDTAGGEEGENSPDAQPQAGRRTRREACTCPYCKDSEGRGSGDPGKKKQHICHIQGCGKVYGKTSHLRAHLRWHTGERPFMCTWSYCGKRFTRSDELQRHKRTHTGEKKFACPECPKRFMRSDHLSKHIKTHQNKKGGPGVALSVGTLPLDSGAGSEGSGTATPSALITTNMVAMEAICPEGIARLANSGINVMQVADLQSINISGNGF
Chain of Bile acid receptor (Homo sapiens) (Q96RI1 whole entry, looked up, the tested form may be a part): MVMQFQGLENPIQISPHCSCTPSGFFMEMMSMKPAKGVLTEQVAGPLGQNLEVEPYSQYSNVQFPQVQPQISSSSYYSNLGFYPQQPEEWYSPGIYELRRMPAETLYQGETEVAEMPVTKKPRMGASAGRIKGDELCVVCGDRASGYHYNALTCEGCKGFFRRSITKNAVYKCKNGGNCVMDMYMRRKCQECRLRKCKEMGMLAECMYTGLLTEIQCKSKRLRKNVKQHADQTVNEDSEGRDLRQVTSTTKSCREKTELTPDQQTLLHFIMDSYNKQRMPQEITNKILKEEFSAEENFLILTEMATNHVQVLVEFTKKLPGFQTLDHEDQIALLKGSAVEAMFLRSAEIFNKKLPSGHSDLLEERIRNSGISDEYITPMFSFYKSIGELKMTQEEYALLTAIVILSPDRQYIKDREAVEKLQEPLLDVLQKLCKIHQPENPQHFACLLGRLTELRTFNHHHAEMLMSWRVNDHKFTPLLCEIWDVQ

In general, AC50 refers to the midpoint of the concentration-response curve, whichever way the signal moves. For the compound `Nc1cccc(Cl)c1`, the compound was classed as inactive in [1], in assay [2], in [3], in [4], in assay [5] and in assay [6]. The call in assay [8], in assay [9], in assay [10], in assay [11], in assay [12] and in assay [13] was inactive. In assay [14], the compound was called inactive. Further, in assay [7], the AC50 was 739 nM (active).
`C[C@H]1CCCC(=O)CCC/C=C/c2cc(O)cc(O)c2C(=O)O1`: the compound was classed as inactive in assay [1], in [2], in [15], in assay [3], in assay [4] and in assay [16]. The call in [5], in assay [7] and in assay [12] was inactive. For the same compound, the AC50 in assay [10] was 0.00409 µM (active).
For `O=C(NCO)NCO`, the compound was called inactive in assay [1], in assay [2], in assay [3], in assay [4], in [17] and in assay [16]. Also, the result in assay [5], in assay [6], in assay [7], in [8], in [10] and in [12] was inactive. Moreover, the compound was called inactive in [18].
Turning to `CCCCC(CC)CO[N+](=O)[O-]` (configuration not stated), the compound was classed as inactive in assay [1], in [3], in assay [4], in assay [17], in assay [16] and in [5]. Further, the outcome in assay [7] and in [12] was inactive. In addition, the values for the AC50 in [2] and in assay [8] were 99.5 µM (active) and 143 µM (active), respectively.
With `O=C1CCCN1`, the result in [1], in [2], in [3], in [4], in [16] and in assay [5] was inactive. Further, the compound was called inactive in [6], in [7], in assay [9], in assay [12], in assay [13] and in [18]. Also, in assay [19], the compound was called inactive.
`ClCCBr`: the compound was classed as inactive in assay [1], in assay [2], in assay [3], in [4], in assay [17] and in assay [16]. In addition, the compound was classed as inactive in assay [5], in assay [6], in assay [7], in [9], in assay [10] and in [11]. In addition, the call in [12], in assay [18] and in [14] was inactive.
Consider `C1CCC(NC2CCCCC2)CC1`, for which the compound was classed as inactive in assay [1], in assay [2], in assay [3], in assay [4], in assay [17] and in assay [16]. For the same compound, the outcome in assay [5], in assay [6], in assay [7], in [8], in [12] and in assay [13] was inactive. Further, the AC50 in assay [10] was 59.7 µM (active).
Consider `NNC(=S)NN`, for which the result in [1], in assay [2], in assay [15], in assay [3], in assay [4] and in assay [16] was inactive. The result in assay [5], in [7], in assay [8], in [10], in assay [11] and in assay [12] was inactive. For the same compound, the result in assay [13] and in assay [18] was inactive.
For the compound `c1ccc(N=NNc2ccccc2)cc1`, the AC50 was 21.7 µM (active) in [1]; 153 µM (active) in [3]; 136 µM (active) in assay [4]; 28.4 µM (active) in [8]; 27.1 µM (active) in [10]; 108 µM (active) in assay [12]. Further, the call in assay [2], in assay [17], in assay [16], in [5], in [6] and in [7] was inactive. The compound was called inactive in assay [9], in [11] and in assay [14].

The record behind these values is PubChem BioAssay (EPA / NIEHS).
